Compound activity deposited in PubChem by National Center for Advancing Translational Sciences (NCATS).
HTT ATP protect: Huntington cell model cytoprotection by ATP luminescence; PC12 HTT-Q103 induced, cytoprotection, ATP luminescence, 40 h; Potency, µM (titrated, usually from 56.4 µM), for the others: cytoprotection (ATP increase), actives largely listed as activators; 230,000 tested, 0.14% active; further: % of control where 0% means no effect; nearly all actives have a fitted effect of over 45% in size
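PC12 cells with ecdysone-inducible HTT exon 1 Q103-GFP, induced with 100 nM tebufenozide and co-treated with library compounds in a dose series (1536-well, 1500 cells/well). Cytoprotection read as ATP content by ATPlite luminescence.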
ERK EGF block: blocks ERK signaling stimulated by EGF. HEK293-V1b, EGF-stimulated phospho-ERK AlphaScreen. Potency, µM (top dose mostly 11.5 µM), inactives show at the highest dose activity change, negative = inhibition, usual class: inhibitors. 130,000 tested, 0.41% active. AID 1454;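 further: plate controls were stimulated vehicle wells for no effect and unstimulated vehicle basal for full effect; nearly all actives have a fitted effect of over 55% in size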
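Compounds are titrated over HEK293-V1b cells kept overnight in 1% FBS. After 30 min at 37C, EGF (25 nM final) triggers ERK phosphorylation for 5 min, measured by AlphaScreen in lysates.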
HttQ103 aggreg: mutant huntingtin aggregation inhibition; PC12 HttQ103-GFP aggregates, Acumen cytometry, 40 h; Potency, µM (highest dose often 46.1 µM), inactives show at the top dose activity change, negative = inhibition, most hits filed as inhibitors; 220,000 tested, 1.1% active; AID 1688; further: on the % scale 0 is the no-effect control and ±100 the full control effect; nearly all actives have a fitted effect of over 60% in size
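Multiplexed with ATP-based cell death, this channel scores GFP aggregates in PC12 cells expressing inducible HTTex1-Q103-GFP. Induction used 100 nM tebufenozide; compounds were tested in concentration series.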
Starred values were filed as active, the others as inactive; ? = inconclusive; . = not tested or not shown; [ ] = dose if it differs, or a comment. Shown are actives, neighbours in structure and some others; about 1.4% of the full set was active somewhere. The call rests on the fitted dose curve; in most records, active means well fitted curve in the direction sought with a large enough effect; inconclusive means small, poorly fitted or top-dose-only effect, or another doubt; inactive means no such curve, though single readings can be large; an effect the other way counts as inactive or inconclusive. Potency means the concentration at half of the fitted maximal effect.

SMILES	HTT ATP protect	ERK EGF block	HttQ103 aggreg
Cc1ccc(C)c(S(=O)(=O)Nc2ccc(O)c(Sc3ncn[nH]3)c2)c1	12%[10 µM]	5%[57.5 µM]	34%[9.22 µM]
CCOC(=O)c1c(C(=O)OCC)c(C)n(N2C(=O)CSC2=S)c1C	6%[10 µM]	.	0.89µM*
CCOC(=O)C1=C(C)NC(C)=C(C(=O)OCC)C1/C=C/c1ccccc1	-2%[10 µM]	.	20%
CC(C)N(Cc1nccn1C)C(=O)c1cc(COc2ccc3ncccc3c2)on1	-6%	-17%	20µM*
CC[n+]1ccccc1/C=C/c1ccc(N(C)C)cc1	-79%	-3%	2.8µM*
CCCCCCCC[N+](CCCCCCCC)(CCCCCCCC)CCCCCCCC	-91%	.	.
Cc1nc2cnc(N3CCOCC3)nc2n(Cc2cccs2)c1=O	-63%	-1%	.
Cc1cc(C)nc(-n2ncc3c2CCCC3=O)n1	25µM*	-1%	?
CCOC(=O)[C@]1(C(NC(=O)OC)c2ccccc2)CCCC1=O (some centres not stated)	-19%[10 µM]	.	.
C#CC[N+](C)(C)CCCCCCCCCC	-7%[10 µM]	-3%	?
c1ccc2c(c1)ccc1ncccc12	1%	0%	-32%
COCCN(CCOC)c1nc(C)nc2c1nc(-c1ccccc1)n2CCCN(C)C	27%	-3%	.
O=C(CSCc1ccc(C(=O)O)cc1)Nc1ccc2ccccc2c1	.	7%[57.5 µM]	40µM*
Cc1ccc(C(=O)CC2(O)C(=O)N(Cc3ccccc3Cl)c3ccccc32)o1 (configuration not stated)	-33%	.	3.2µM*
CN1c2cc3c(cc2N=C(c2ccc(C(=O)O)cc2)c2ccccc21)C(C)(C)CCC3(C)C	-35%	?	.
CCN1C(=O)/C(=C2/C=Cc3cc(C)ccc3N2CC)N(C)C1=S	22%[10 µM]	14µM*	-10%
O=C(N/N=C/c1ccccc1OC(=O)c1ccc2c(c1)OCO2)c1cccc(F)c1	-88%[10 µM]	-2%	2.5µM*
CC(=O)c1sc(NC(=O)C2(F)C(F)(F)C(F)(F)C(F)(F)C(F)(F)C2(F)F)nc1C	-5%[0.074 µM]	.	1.4µM*
COc1cc(N)c(Cl)cc1C(=O)OCCCN1CCCCC1	-46%	6%	.
CC(C)(C)c1ccc(Cn2nnc3c(=O)[nH]c(C4CCCN(C(=O)Cc5cccs5)C4)nc32)cc1 (configuration not stated)	23%[10 µM]	.	-18%
COc1ccc(Oc2ncc3nc(-c4ccccc4)c(=O)n(Cc4cccs4)c3n2)cc1	?	5%	.
O=C(N/N=C/c1cc([N+](=O)[O-])ccc1O)C1CCCCC1	-21%[10 µM]	9%	10µM*
CC(=O)c1sc(NC(=O)C=C(C)C)nc1C	-17%[10 µM]	.	-5%
CC(C)(C)c1ccc(Cn2nnc3c(=O)[nH]c(C4CCN(C(=O)Cc5cccs5)CC4)nc32)cc1	-25%	.	13µM*
CC(=O)n1nc(-c2ccccc2)nc1NCc1ccc(F)cc1	-7%	.	-16%
SMILES	HTT ATP protect	ERK EGF block	HttQ103 aggreg
Cn1c(=O)c2c(Nc3ccc(F)cc3)cc(=O)n(-c3ccccc3)c2n(C)c1=O	-9%[10 µM]	2%[57.5 µM]	-18%[9.22 µM]
CCOC(=O)c1ccc(S(=O)(=O)Nc2nc3cc(S(=O)(=O)NC4=NCCCCC4)ccc3s2)cc1	18µM*	-2%	-19%
COc1ccc(/C=N/NC(=O)c2c(C)nc3ccc(Br)cn23)cc1OC	-13%[10 µM]	0%[57.5 µM]	-21%[9.22 µM]
O=C(O)c1cccc(NS(=O)(=O)c2ccc(C3CCCCC3)cc2)c1	.	1%	.
COc1cc2[nH]c(=O)n(CCC(=O)N3CCN(Cc4ccc5c(c4)OCO5)CC3)c(=O)c2cc1OC	-29%	-1%	?
CN(C/C=C\c1ccccc1)Cc1cccc2ccccc12	-8%[40.3 µM]	4%[25.7 µM]	?
CO[C@@H]1COC(=O)C/C=C\[C@@H](C)COC(=O)[C@H](Cc2ccccc2)NC(=O)C/C=C\[C@H]1C	-8%[10 µM]	.	.
CCS(=O)(=O)c1ccc(OC)c(N=Nc2ccc(O)c3ncccc23)c1	-177%	-4%	7.9µM*
CO[C@@H]1/C=C\O[C@]2(C)Oc3c(C)c(O)c4c(O)c(cc(O)c4c3C2=O)NC(=O)/C(C)=C\C=C/[C@H](C)[C@@H](O)[C@H](C)[C@H](O)[C@H](C)[C@H](OC(C)=O)[C@@H]1C	-4%[10 µM]	.	.
COC(=O)[C@@]1(Cc2ccc(F)cc2)[C@H]2c3cc(C(=O)N4CCCC4)n(Cc4ccc(C(F)(F)F)nc4)c3C[C@H]2CN1C(=O)c1ccccc1	10µM*	0%	-11%
C=CCOc1ccccc1CNc1cccc(F)c1	-17%[10 µM]	-1%	11%
C=CCN1C=C/C(=C\C=C(C#N)C#N)c2ccccc21	1%[10 µM]	?	19%
COc1ccc2c(c1)OCC(Cc1ccc(O)c(OC)c1)C2=O (configuration not stated)	-48%	-44%	.
O=C(CCc1ccccc1)NC(c1cccs1)c1cc(Cl)c2cccnc2c1O (configuration not stated)	-59%[10 µM]	11%	-13%[9.22 µM]
CCCCCCCN(C(=O)CCl)c1cccc(C)c1	-18%[10 µM]	5%	-3%
CCN1CCN(C(=O)c2ccc(CSc3ccc(C)cc3)cc2)CC1	15%	.	-26%
